# A selection: hits, their analogues and other compounds. The true share with any hit is near 27%.
# CYP2C9 activ = increases human cytochrome P450 2C9 activity; P11712; recombinant CYP2C9, luciferin-H conversion, luminescence; hits give high values; factor 1 = untreated enzyme, 0 = blocked; activation factor at 5 µM; 96,000 tested, 1.4% active; AID 1024;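 active = activation factor of 2 or more for CYP2C9 at a 5 µM dose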;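 note: 0 = sulfaphenazole-blocked wells and 1 = vehicle-only wells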
# Cav3 T inh = inhibitors of human Cav3.2 T-type calcium channel; O95180; Cav3.2-expressing cells, Fluo-4 calcium fluorescence FDSS; hits give low values; B-score at 10 µM; 100,000 tested, 4% active; AID 449739;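 active = single-dose well whose peak fluorescence ratio is a statistical outlier from its plate by either plate-standardised score or position-corrected B-score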
# CYP2C19 activ = increases human CYP2C19 enzyme activity; 96,000 tested, under 10 active; recombinant CYP2C19, luciferin-H EGE luminescence; hits give high values; 0 = fully inhibited enzyme, 1 = untreated enzyme; activation factor at 5 µM; AID 1025; P33261;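 active = activation factor of at least 2 at 5 µM in the primary screen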;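 note: 0 = wells with 2.5 mM tranylcypromine and 1 = vehicle-only wells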
# Target sequence (P33261 whole entry, looked up): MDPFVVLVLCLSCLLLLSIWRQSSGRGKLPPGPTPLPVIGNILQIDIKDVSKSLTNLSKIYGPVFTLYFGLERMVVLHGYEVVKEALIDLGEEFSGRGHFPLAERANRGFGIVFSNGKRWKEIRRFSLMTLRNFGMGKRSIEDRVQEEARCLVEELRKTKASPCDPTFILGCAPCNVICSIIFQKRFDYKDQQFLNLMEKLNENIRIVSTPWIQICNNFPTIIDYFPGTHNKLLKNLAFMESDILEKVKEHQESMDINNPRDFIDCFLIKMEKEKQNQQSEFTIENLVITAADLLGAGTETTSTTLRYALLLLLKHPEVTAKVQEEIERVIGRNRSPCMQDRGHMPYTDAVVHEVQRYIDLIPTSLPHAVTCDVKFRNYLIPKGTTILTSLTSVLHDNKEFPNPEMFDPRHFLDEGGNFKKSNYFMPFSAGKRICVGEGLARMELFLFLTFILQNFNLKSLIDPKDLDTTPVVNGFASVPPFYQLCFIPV
# CYP2C9 inhib = inhibitors of human CYP2C9; 96,000 tested, 20% active; inhibition, % at 5 µM; AID 777; CYP2C9 Supersomes, luciferin-H conversion, luminescence;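 active = blocking of liver enzyme CYP2C9 beyond about 50% at 5 µM, limit read from the data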
# CYP2C19 inhib = inhibitors of human CYP2C19. inhibition, % at 5 µM. AID 778. CYP2C19 Supersomes, luciferin-H EGE luminescence, 30 min. 96,000 tested, 21% active;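 active = CYP2C19 inhibition above a set limit at 5 µM in the primary screen, cut at about 50% in these data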;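 note: plate controls were negative control wells for no effect and 2.5 mM tranylcypromine positive control for full effect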
# The depositor's hits bear a star; / = not tested or not shown.
SMILES,CYP2C9 activ,Cav3 T inh,CYP2C19 activ,CYP2C9 inhib,CYP2C19 inhib
Cc1ccc(SC[C@H](c2ccccc2)N2CCN(CC(C)C)CCC2=O)cc1,/,-0.8,/,/,/
COc1ccc(-c2ccc(C#N)c(SCC(=O)Nc3sc4c(c3C#N)CCC4)n2)cc1OC,0,-1.8,0.6,98*,42
O=C(N[C@@H](Cc1ccc(O)cc1)C(=O)O)c1ccc(C(F)(F)F)cc1,/,1.2,/,/,/
CC(C)Cc1nc2oc3c(N4CCN(CCO)CC4)ncnc3c2c2c1CCCC2,0.3,0.31,0.4,67*,60*
CCC(C)C1C(C#N)=C(N)Oc2n[nH]c(-c3ccccc3)c21 (stereo not drawn),0.8,0.081,0.5,16,53*
CCCN(CCO)Cc1ccc(F)c(Br)c1,0.8,-0.18,0.9,17,9
COc1ccccc1C1=NOC(Cn2c(=O)c3c(ncn3C)n(C)c2=O)C1 (stereo not drawn),1.5,0.71,0.7,-48,26
CCCn1c(/C=C/c2ccccc2)nc2ccccc21,1.4,-2.7,0.5,-41,51*
CCOC(=O)Cn1nnnc1CN(Cc1ccc(OC)cc1)Cc1cc2cc(CC)ccc2[nH]c1=O,0,-5.4*,0,95*,97*
O=C(NCc1ccc(F)cc1)C(c1cccs1)N(C(=O)c1csnn1)C1CC1 (stereo not drawn),1.1,1.4,0.8,-14,23
O=C(Nc1ccc2c(c1)OCO2)c1ccc(Br)s1,0.6,-0.42,0.5,35,54*
COc1cccc(C2=CC(c3cc(OC)ccc3OC)n3nnnc3N2)c1 (stereo not drawn),0.3,/,0.6,68*,35
O=P(Cc1ccncc1)(c1ccccc1)c1ccccc1,1,1,0.4,-3,60*
Cc1occc1-c1nnc(SCC(=O)Nc2ccccc2)n1Cc1ccccc1,0.4,-2.5,0.7,62*,34
CCN(CC)S(=O)(=O)c1ccc(N(C)Cc2cccnc2)nc1,0.3,0.48,0.2,68*,81*
Cc1nc(CCN2C(=O)c3ccccc3C2=O)cs1,0.8,0.52,0.3,19,70*
O=C(Nc1ccc2oc(-c3ccc4ccccc4c3)nc2c1)c1ccc2c(c1)OCCO2,0.9,0.041,1,7,1
C/C(=N/NC(=O)c1cc2ccccc2cc1O)C1C(=O)c2ccccc2C1=O,0,-5.9*,0.1,98*,91*
CC1(C)CC(=O)C(C=NCCN2CCN(CCc3ccccc3)CC2)=C(O)C1,/,-0.013,/,/,/
Cc1ccc(C(=O)NCc2ccc(Cl)cc2)o1,1.1,0.12,0.5,-9,53*
Cc1ccc(C2CC(c3ccc(Cl)cc3)=NNC2=O)cc1 (stereo not drawn),0.6,-2.3,0.2,38,85*
Cc1ccccc1C(=O)N/N=C/c1ccncc1,0.8,0.14,0.7,15,26
NC(=O)c1ccccc1NS(=O)(=O)c1cccs1,1.9,-0.98,0.9,-90,14
CN(/N=C/c1ccncc1)c1cnn(-c2ccc(F)c(Cl)c2)c(=O)c1Cl,0.1,0.065,0.1,93*,91*
Cc1cc(C)n2nc(SCC(=O)Nc3c(C)n(C)n(-c4ccccc4)c3=O)nc2n1,1,0.53,1,3,0
SMILES,CYP2C9 activ,Cav3 T inh,CYP2C19 activ,CYP2C9 inhib,CYP2C19 inhib
CC(C)(C)OC(=O)N[C@@H](Cc1ccccc1)[C@H](O)c1ccco1,/,0.0043,/,/,/
COC(=O)/C=C(\C)NC(=O)c1ccccc1Cl,0.9,-0.033,0.2,11,80*
O=C(COc1ccccc1)Nc1ccc(CSc2ccccc2)cc1,1,-0.018,1,-3,-3
O=C(CSC1=NCCS1)N1CCCCCC1,1,0.47,0.4,-3,57*
CCOC(=O)C1=C(C)NC(=O)NC1c1c(OCC(=O)N2CCCCC2)ccc2ccccc12 (stereo not drawn),0.2,-0.97,0.2,83*,76*
Cc1nc2c(c(=O)n1CCC(C)C)c1nc3ccccc3nc1n2Cc1ccc2c(c1)OCO2,0.4,/,0.8,58*,22
Cc1cc2cc(CN(C(=O)C3CC3)C3CCCC3)c3nnnn3c2cc1C,0.3,-4.9*,0,72*,96*
CS(=O)(=O)N(CC(=O)Nc1cccc(Cl)c1)c1ccccc1Cl,0.1,-3.4,0,90*,97*
O=S(=O)(/C=C/c1ccccc1)N1CCN(c2cccc(Cl)c2)CC1,0.2,0.056,0.1,76*,93*
Cc1ccccc1OCC(=O)NNC(=O)c1ccc(-c2ccccc2)cc1,1.2,0.57,0.8,-24,16
Cc1nc(NCCc2ccccc2F)c(C#N)c(C)c1[N+](=O)[O-],0.3,0.068,0.7,68*,26
COc1ccc(-c2nnn(CC#N)n2)cc1OC,0.4,1,0.2,62*,84*
Cc1ccc(CN(c2ccc(C(=O)N3CCOCC3)cc2)S(C)(=O)=O)cc1,0.9,0.37,0.9,15,13
c1ccc(-n2ncc3c(NCc4cccs4)ncnc32)cc1,0.2,-0.29,0.4,81*,60*
CC1CCN(Cc2csc(N)n2)CC1,1,1.3,1.3,0,-27
Cc1ccc(-c2nsc3c(N4CCN(C(=O)c5ccco5)CC4)ncnc23)cc1,0.8,/,0.9,23,10
COc1cccc(-c2nc(NC(C)C)c3ccccc3n2)c1O,0.7,/,0.9,28,8
Cc1cccc(NC(=O)CSc2nnc(CCC(=O)Nc3ccc(C)c(Cl)c3)n2C)c1,1.2,0.0034,1,-19,-4
CCOC(=O)N1CCC(NC(=O)c2cc(C)c3c(C)nn(-c4ccccc4)c3n2)CC1,1.1,0.65,1,-13,1
O=c1[nH]c2c(s1)C(c1ccco1)C1C3CCC(C3)C1S2 (stereo not drawn),0.6,-1.6,0.2,38,83*
Nc1nncn1C(=O)CCCN1C(=O)c2ccccc2C1=O,1,0.73,1,-3,-4
CCc1ccc(C(=O)CSc2n[nH]c(-c3ccncc3)n2)cc1,0,0.79,0.1,97*,87*
CCn1c(CNC(=O)c2cccs2)nnc1SCC(=O)Nc1ccc(Cl)cc1,/,-2.9,/,/,/
CCc1cc2c(SCC(=O)C(C#N)=C3N(C)c4ccccc4N3C)ncnc2s1,0.4,/,0.6,62*,40
Cc1c(NC(=O)NCCN2C(=O)C3C4C=CC(C4)C3C2=O)c(=O)n(-c2ccccc2)n1C (stereo not drawn),1,0.7,1.1,-1,-10

# Screening results: PubChem BioAssay, several laboratories
